The campaign covered roughly 5,500 compounds. About 2,000 (36%) were called active. Inconclusive results (about 18%) are left out. Cut-off read from the data, not from the text of the source: active = normalized growth mostly below about 0.91 (no sharp cut-off); inconclusive = no clear call, values can overlap the other calls; inactive = mostly above about 0.92. The list shows a part of the results.
Assay: chemical genetic growth profiling, strain panel (AID 1159580);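 note: tested at 20 µM; growth read once vehicle control cultures reached saturation at 30 °C; 1 = growth at the plate median or of vehicle wells; lower values mean less growth of the strain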
Details: growth OD

Measured: normalized growth

CCCN(CCC)S(=O)(=O)c1ccc(C(=O)O)cc1
inactive: S. cerevisiae deletion strains, locus YJR075W, strain HOC1, active compounds read low 1 | S. cerevisiae deletion strains, locus YKL009W, strain mrt4, active compounds read low 0.998 | S. cerevisiae deletion strains, locus YKL068W, active compounds read low 0.998 | S. cerevisiae deletion strains, locus YKL085W, strain MDH1 (second series), active compounds read low 1 | S. cerevisiae deletion strains, locus YKL085W, strain MDH1, active compounds read low 1 | S. cerevisiae deletion strains, locus YKL160W, strain elf1, active compounds read low 0.971 | S. cerevisiae deletion strains, locus YKL190W, strain CNB1, active compounds read low 0.983 | S. cerevisiae deletion strains, locus YKR001C, strain vps1, active compounds read low 1.02 | S. cerevisiae deletion strains, locus YKR026C, strain gcn3, active compounds read low 0.988 | S. cerevisiae deletion strains, locus YKR091W, strain srl3, active compounds read low 0.993 | S. cerevisiae deletion strains, locus YLL001W, strain dnm1, active compounds read low 0.952 | S. cerevisiae deletion strains, locus YLL026W, active compounds read low 0.984 | S. cerevisiae deletion strains, locus YLL041C, strain sdh2, active compounds read low 0.992 | S. cerevisiae deletion strains, locus YLR027C, strain aat2, active compounds read low 0.973 | S. cerevisiae deletion strains, locus YLR039C, strain RIC1, active compounds read low 1.02 | S. cerevisiae deletion strains, locus YLR058C, strain SHM2, active compounds read low 1 | S. cerevisiae deletion strains, locus YLR102C, strain apc9, active compounds read low 1 | S. cerevisiae deletion strains, locus YLR113W, strain HOG1, active compounds read low 0.976 | S. cerevisiae deletion strains, locus YLR221C, strain rsa3, active compounds read low 0.995 | S. cerevisiae deletion strains, locus YLR258W, strain gsy2, active compounds read low 0.992 | S. cerevisiae deletion strains, locus YLR262C, strain YPT6 (second series), active compounds read low 0.971 | S. cerevisiae deletion strains, locus YLR262C, strain YPT6, active compounds read low 1.01 | S. cerevisiae deletion strains, locus YLR268W, strain sec22, active compounds read low 1.03 | S. cerevisiae deletion strains, locus YLR320W, strain mms22, active compounds read low 0.99 | S. cerevisiae deletion strains, locus YLR330W, strain CHS5, active compounds read low 0.994 | S. cerevisiae deletion strains, locus YLR342W, strain FKS1 (second series), active compounds read low 0.984 | S. cerevisiae deletion strains, locus YLR342W, strain FKS1, active compounds read low 0.961 | S. cerevisiae deletion strains, locus YLR357W, strain rsc2, active compounds read low 0.951 | S. cerevisiae deletion strains, locus YLR370C, strain arc18, active compounds read low 0.974 | S. cerevisiae deletion strains, locus YLR371W, strain rom2, active compounds read low 1.01 | S. cerevisiae deletion strains, locus YLR384C, strain iki3, active compounds read low 0.983 | S. cerevisiae deletion strains, locus YLR418C, strain cdc73, active compounds read low 1.03 | S. cerevisiae deletion strains, locus YML016C, strain PPZ1, active compounds read low 1 | S. cerevisiae deletion strains, locus YML032C, strain rad52, active compounds read low 1.02 | S. cerevisiae deletion strains, locus YML120C, strain ndi1, active compounds read low 0.993 | S. cerevisiae deletion strains, locus YML124C, strain tub3, active compounds read low 1.01 | S. cerevisiae deletion strains, locus YMR058W, strain fet3, active compounds read low 0.991 | S. cerevisiae deletion strains, locus YMR078C, strain ctf18, active compounds read low 1.03 | S. cerevisiae deletion strains, locus YMR125W, strain sto1, active compounds read low 0.983 | S. cerevisiae deletion strains, locus YMR129W, active compounds read low 0.991 | S. cerevisiae deletion strains, locus YMR205C, strain PFK2, active compounds read low 0.984 | S. cerevisiae deletion strains, locus YMR223W, strain ubp8, active compounds read low 0.992 | S. cerevisiae deletion strains, locus YMR231W, strain pep5, active compounds read low 0.986 | S. cerevisiae deletion strains, locus YMR263W, strain SAP30, active compounds read low 1 | S. cerevisiae deletion strains, locus YMR307W, strain GAS1, active compounds read low 1 | S. cerevisiae deletion strains, locus YNL067W, strain RPL9B, active compounds read low 1.01 | S. cerevisiae deletion strains, locus YNL071W, strain lat1, active compounds read low 0.999 | S. cerevisiae deletion strains, locus YNL128W, strain TEP1, active compounds read low 1.01 | S. cerevisiae deletion strains, locus YNL153C, strain GIM3, active compounds read low 1.01 | S. cerevisiae deletion strains, locus YNL183C, strain NPR1, active compounds read low 0.97 | S. cerevisiae deletion strains, locus YNL209W, strain ssb2, active compounds read low 1.01 | S. cerevisiae deletion strains, locus YNL233W, strain BNI4, active compounds read low 0.999 | S. cerevisiae deletion strains, locus YNL248C, strain rpa49, active compounds read low 0.989 | S. cerevisiae deletion strains, locus YNL250W, strain rad50, active compounds read low 1.01 | S. cerevisiae deletion strains, locus YNL271C, strain bni1, active compounds read low 1.01 | S. cerevisiae deletion strains, locus YNL298W, strain CLA4, active compounds read low 1.01 | S. cerevisiae deletion strains, locus YNL307C, strain MCK1, active compounds read low 1.01 | S. cerevisiae deletion strains, locus YNL322C, strain KRE1 (second series), active compounds read low 0.99 | S. cerevisiae deletion strains, locus YNL322C, strain KRE1, active compounds read low 0.997 | S. cerevisiae deletion strains, locus YNR049C, strain mso1, active compounds read low 0.984 | S. cerevisiae deletion strains, locus YNR052C, strain pop2, active compounds read low 1.02 | S. cerevisiae deletion strains, locus YOL006C, strain TOP1, active compounds read low 1.05 | S. cerevisiae deletion strains, locus YOL012C, strain htz1 0.687 | S. cerevisiae deletion strains, locus YOL147C, strain pex11, active compounds read low 1 | S. cerevisiae deletion strains, locus YOR001W, strain rrp6, active compounds read low 0.98 | S. cerevisiae deletion strains, locus YOR061W, strain CKA2, active compounds read low 1 | S. cerevisiae deletion strains, locus YOR069W, strain VPS5, active compounds read low 0.995 | S. cerevisiae deletion strains, locus YOR070C, strain gyp1, active compounds read low 1 | S. cerevisiae deletion strains, locus YOR080W, strain dia2, active compounds read low 0.982 | S. cerevisiae deletion strains, locus YOR083W, strain WHI5, active compounds read low 0.953 | S. cerevisiae deletion strains, locus YOR106W, strain vam3, active compounds read low 0.971 | S. cerevisiae deletion strains, locus YOR136W, strain idh2, active compounds read low 1.02 | S. cerevisiae deletion strains, locus YOR144C, strain elg1, active compounds read low 1.01 | S. cerevisiae deletion strains, locus YOR184W, strain ser1, active compounds read low 1.04 | S. cerevisiae deletion strains, locus YOR231W, strain MKK1, active compounds read low 0.976 | S. cerevisiae deletion strains, locus YOR265W, strain rbl2, active compounds read low 0.992 | S. cerevisiae deletion strains, locus YOR270C, strain vph1, active compounds read low 1 | S. cerevisiae deletion strains, locus YOR290C, strain snf2, active compounds read low 1.01 | S. cerevisiae deletion strains, locus YOR316C, strain cot1, active compounds read low 1.01 | S. cerevisiae deletion strains, locus YPL051W, strain arl3, active compounds read low 0.984 | S. cerevisiae deletion strains, locus YPL055C, strain LGE1, active compounds read low 0.976 | S. cerevisiae deletion strains, locus YPL078C, strain atp4, active compounds read low 0.953 | S. cerevisiae deletion strains, locus YPL106C, strain sse1, active compounds read low 1.01 | S. cerevisiae deletion strains, locus YPL240C, strain hsp82, active compounds read low 0.977 | S. cerevisiae deletion strains, locus YPL241C, strain CIN2, active compounds read low 0.991 | S. cerevisiae deletion strains, locus YPL256C, strain CLN2, active compounds read low 1.04 | S. cerevisiae deletion strains, locus YPR119W, strain clb2, active compounds read low 1.01 | S. cerevisiae deletion strains, locus YPR141C, strain kar3, active compounds read low 1 | S. cerevisiae deletion strains, locus YPR163C, strain tif3, active compounds read low 1.01 | S. cerevisiae deletion strains, locus YPR167C, strain met16, active compounds read low 1.01 | S. cerevisiae deletion strains, strain wtn01, active compounds read low 1.01 | S. cerevisiae strains, strain wild type, active compounds read low 0.99
